# Source: PubChem (The Scripps Research Institute Molecular Screening Center)
# FBW7 act: human FBW7 E3 ligase activation, primary screen; AlphaScreen FBW7–phospho-cyclin E peptide binding, activator screen; normalized activity (activation), % at 26.1 µM; actives 0.13% (n = 650,000); in the data active = normalized activity above about 1.9%;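 also: purified mutant Fbw7 with reduced substrate affinity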
# GPR151 activ: activators of human GPR151; activation, % at 11.2 µM; PathHunter beta-arrestin GPR151 cells, luminescence; actives 1% (n = 650,000); Q8TDV0; in the data active = activation above about 4.9%;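 also: 0% = median of compound wells and 100% = cells with positive control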
# MITF primary: blocks human microphthalmia-associated transcription factor; O75030; AlphaScreen MITF homodimerization, bead proximity signal; inhibition, % at 2.6 µM; actives 0.91% (n = 650,000); AID 1259374; in the data active = inhibition above about 50%;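 also: 0% = vehicle wells with protein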
# TEAD-YAP block: TEAD-YAP interaction inhibition; HEK-TIYL cells, TEAD-Gal4/YAP UAS-luciferase luminescence; actives 1.4% (n = 640,000); inhibition, % at 9.12 µM; in the data active = inhibition above about 32%;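 also: 0% = median of test compound wells and 100% = reference inhibitor wells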
# GPR151 confirm: human GPR151 activation, confirmation screen. shares compounds with GPR151 activ. GPR151 PathHunter beta-arrestin cells, luminescence, 90 min; % of EA-reagent control over plate median. activation, % at 11.2 µM. 6,700 tested, under 10 active. AID 1508609;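 active = mean percent activation across replicates above the confirmation screen cutoff of 4.91%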
# GPR119 counter: activates human GPR119 in a GPR151 counter-screen; shares compounds with GPR151 activ; GPR119 PathHunter beta-arrestin cells, luminescence, 90 min; 0 = compound-well median, 100 = enzyme-acceptor control; activation, % at 11.2 µM; actives 0.3% (n = 6,700);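 active = mean percent activation in the counterscreen above 29.09%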;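 also: counterscreen on off-target GPR119 to flag nonselective hits from the GPR151 activator screen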
# Target sequence (Q8TDV5 whole entry, looked up): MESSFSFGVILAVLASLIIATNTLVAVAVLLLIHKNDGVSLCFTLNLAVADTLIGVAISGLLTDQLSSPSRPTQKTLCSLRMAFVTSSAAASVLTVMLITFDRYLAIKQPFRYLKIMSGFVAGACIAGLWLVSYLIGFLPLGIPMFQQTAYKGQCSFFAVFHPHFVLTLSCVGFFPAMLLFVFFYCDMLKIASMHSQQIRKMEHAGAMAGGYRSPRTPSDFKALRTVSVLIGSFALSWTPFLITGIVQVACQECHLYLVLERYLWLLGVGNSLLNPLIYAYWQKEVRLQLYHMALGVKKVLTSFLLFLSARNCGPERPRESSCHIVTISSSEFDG
# Starred values were filed as active, the others as inactive; . = not tested or not shown. Shown are actives, neighbours in structure and some others; about 3.5% of the full set was active somewhere.
SMILES,FBW7 act,GPR151 activ,MITF primary,TEAD-YAP block,GPR151 confirm,GPR119 counter
NC(=O)c1cc2c(ccc3ccccc32)oc1=Nc1ccccc1,-0.1,5.2*,2.6,-8.1,-0.8,-7.6
Cc1ccc(/C=C/C(=O)n2nc(C)cc2C)cc1,0.3,1.7,-0.4,-17.4,.,.
Cc1cccc(NS(=O)(=O)c2ccccc2C#N)c1,0.1,0.0,-3.9,-1.4,.,.
COC(=O)CSC1=C(C#N)C(c2ccccc2)C(C(=O)Nc2ccccc2)=C(C)N1 (centres undefined),0.0,5.7*,-5.4,-8.1,-0.7,-3.7
c1ccc(COC2CCCN(Cc3nc(-c4ccc5c(c4)OCO5)no3)C2)nc1 (centres undefined),-0.1,16.1*,4.5,-14.1,0.5,2.9
COc1ccc(OC)c(NC(=O)c2ccc(C)c(I)c2)c1,-0.2,2.6,1.2,-10.8,.,.
Cc1nc(NC2=NCN(Cc3cccnc3)CN2)nc2ccccc12,-0.1,7.7*,12.9,4.1,0.2,2.9
CCOC(=O)C1CCN(C(=O)COCC(=O)N2CCC(C(=O)OCC)CC2)CC1,0.0,2.1,4.1,-4.4,.,.
COc1cccc(C(=O)/C=C/c2ccccc2OC)c1,0.1,7.1*,16.1,-16.6,1.5,5.4
COc1cc(/C=N/O)cc(OC)c1OC,0.0,0.2,14.5,4.1,.,.
CCC(C)C1N=C2c3ccccc3N=C(SCC(=O)N3CC(C)CC(C)C3)N2C1=O (centres undefined),0.1,11.8*,3.0,0.4,1.4,8.5
Cc1cccc(OCc2nnc(SCC(=O)NCCc3ccccc3)n2C)c1,0.0,2.5,6.8,3.2,.,.
O=C(Nc1ccc(F)c(-c2nc3ncc(-c4ccccc4)cc3[nH]2)c1)N1CCCC1,.,-1.4,.,.,.,.
O=C(CCC1CCN(C(=O)CCCN2CCCC2=O)CC1)NCc1ccc(F)cc1,0.0,0.3,2.6,3.0,.,.
CCCCNCCCOc1cc(C)ccc1C,0.1,5.0*,2.1,4.1,0.4,0.7
CCN1C=CC=C/C1=C1\SC(=S)N(C)C1=O,0.0,7.3*,11.9,1.7,-1.7,-9.4
COc1ccc(OC)c2c(C)cc(N3CCN(c4ccccn4)CC3)nc12,0.1,3.9,-1.5,-8.1,.,.
CN1CCCC(OC(=O)c2cc(Br)ccc2Cl)C1 (centres undefined),0.2,6.2*,24.8,-0.2,-0.7,-0.8
O=C(NC1CC1)c1cncc(-c2ccccc2)c1,0.1,0.8,-0.9,3.9,.,.
CCN(CC)S(=O)(=O)c1ccc(C(=O)Nc2nnc(-c3ccc(OC)cc3)o2)cc1,-0.1,5.3*,19.8,3.7,0.5,-2.5
O=C(Nn1c(-c2ccc(F)cc2)nc2ccccc2c1=O)c1cncc(Br)c1,0.7,5.5*,20.8,0.3,0.3,11.9
O=C(Nc1nc2ccccc2[nH]1)c1cccc(I)c1,-0.1,-0.4,-10.0,-43.2,.,.
COc1ccc(-n2c(SCc3ccc(Cl)cc3)nc3cc(C(=O)NCc4ccco4)ccc3c2=O)cc1OC,0.2,-0.9,3.3,6.7,.,.
COc1cc(C(=O)N2N=C(C)CC2(O)C(F)(F)F)ccc1O (centres undefined),0.1,-0.1,0.5,-15.2,.,.
COc1ccc(CN2CCC(C(=O)NCC(C)C)CC2)c(OC)c1,0.0,-0.7,17.5,5.8,.,.
CSc1nc2sccn2c(=O)c1C(=O)NC1CCC(O)CC1 (centres undefined),0.0,6.8*,-4.9,2.5,0.2,8.6
CC(C)(CNC(=S)Nc1ccc(F)c(Cl)c1)N1CCOCC1,0.2,-1.0,-10.0,5.1,.,.
c1cncc(-c2cc(NCCCn3ccnc3)nc(-c3ccncc3)n2)c1,-0.6,-0.8,32.4,11.5,.,.
COCCn1c(SCc2cccc(Cl)c2)nc2c([nH]c3ccccc32)c1=O,-0.2,11.0*,1.1,-1.4,-0.6,-2.3
CCCCC(=O)Nc1nnc(S(=O)(=O)N(C)c2cccc(C)c2)s1,0.1,6.7*,7.5,1.2,0.8,-2.5
